Molecules are shown by their SMILES. Results filed as inconclusive are left out. A call without a number means that no potency is given here. The source made the active and inactive calls. Calls come from the whole dose curve; as a rule, active = well fitted inhibition curve with a large enough effect; inconclusive = small, poorly fitted or top-dose-only effect, or effect the other way; inactive = flat fitted curve, though single readings scatter.
Potency is the fitted concentration of half-maximal effect.

Chain of Ubiquitin carboxyl-terminal hydrolase 2 (Homo sapiens) (O75604 whole entry, looked up): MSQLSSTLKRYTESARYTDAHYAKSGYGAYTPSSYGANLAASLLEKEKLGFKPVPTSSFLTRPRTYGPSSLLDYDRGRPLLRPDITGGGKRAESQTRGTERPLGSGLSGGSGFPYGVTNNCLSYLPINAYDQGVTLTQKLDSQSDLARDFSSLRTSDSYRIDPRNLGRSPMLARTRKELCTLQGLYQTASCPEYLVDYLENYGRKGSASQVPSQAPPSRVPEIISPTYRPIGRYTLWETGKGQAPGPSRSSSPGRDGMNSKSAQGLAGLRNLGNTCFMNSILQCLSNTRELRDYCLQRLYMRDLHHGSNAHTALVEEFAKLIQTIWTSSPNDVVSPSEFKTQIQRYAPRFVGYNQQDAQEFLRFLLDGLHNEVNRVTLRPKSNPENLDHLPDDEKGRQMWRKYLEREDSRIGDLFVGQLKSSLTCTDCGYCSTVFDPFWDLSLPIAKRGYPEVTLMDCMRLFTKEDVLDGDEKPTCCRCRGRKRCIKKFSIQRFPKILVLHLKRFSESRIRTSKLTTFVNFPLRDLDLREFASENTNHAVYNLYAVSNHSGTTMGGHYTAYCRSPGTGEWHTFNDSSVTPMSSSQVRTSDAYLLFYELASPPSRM

This experiment addresses Ubiquitin carboxyl-terminal hydrolase 2 (Homo sapiens) (UniProt O75604). The experiment is described as follows: Ub-rhodamine 110 based assay for inhibitors Ubiquitin-specific Protease USP2a. Note: nearly all actives have a fitted effect of over 50% in size. To be noted: USP2a Ub-rhodamine110 cleavage, fluorescence; series mostly up to 38.3 µM. The method, boiled down: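 5 nM USP2a preincubated with compounds for 30 min at RT in 20 mM Tris-HCl pH 8.0, 2 mM CaCl2, 2 mM beta-mercaptoethanol, 0.05% CHAPS. Cleavage of 150 nM Ub-rhodamine 110 read kinetically (Ex 485/Em 531) for 7 min.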
As for `Cc1cc(C)n2cc(CSc3nnnn3-c3ccccc3C)nc2n1`, the Potency result was “inactive”.
The value for `Cc1ccc(S(=O)(=O)N2CCOCC2)cc1NC(=O)CN1C(=O)NC(C)(c2ccc(Cl)cc2Cl)C1=O` (stereo not given) was “inactive”; that for `CCCn1nnc(NC(=O)c2cccc(OCC(C)C)c2)n1` was “inactive”; that for `CC(C)CC(=O)NC(=S)Nc1nc(-c2ccc(Cl)cc2)cs1` was “inactive”.
The value for `N=c1sccn1CC(=O)Nc1ccc(S(=O)(=O)N2CCOCC2)cc1` was “inactive”.
The value for `Cc1ccc(C(=O)NCc2ccc3c(c2)OCO3)cc1N1CCCC1=O` was “inactive”; that for `O=C(CSc1ccc2nnc(-c3cccc(F)c3)n2n1)N1CCCc2ccccc21` was “inactive”.
For `CC(C)(C)[C@H]1COC(=O)[C@@H](Cc2ccc(F)cc2)C/C=C\C[C@@H](CC(=O)N[C@H](CO)Cc2ccccc2)C(=O)N1`, the Potency result was “inactive”.
As for `COc1ccc(CCn2c(O)cc3nn(-c4nc5ccccc5s4)c(=O)c-3c2C)cc1`, the figure is 5.62 µM (active); as for `COCCCNC(=O)C1CCN(c2nc(C)cc(C)n2)CC1`, “inactive”.
The value for `Cc1cc(C(=O)Nc2ccccc2N2CCOCC2)c2ccccc2n1` was “inactive”.
As for `CCCOc1ccc(-c2nc(C#N)c(N3CCN(CC)CC3)o2)cc1`, the entry is “inactive”; as for `O=C1NCC(CN(c2ccccc2)c2ccccc2)O1` (stereo not given), “inactive”.
For the compound `COc1ccc(C(=O)N/C(=C\c2cccs2)C(=O)N2CCN(C)CC2)cc1OC`, the Potency entry is “inactive”.
Take `CN(C)C=Nc1ncc2c3ccccc3n(CCN(C)C)c2c1C#N`: the Potency result is “inactive”.
The value for `Cc1ccc(NC(=O)c2onc(C)c2Cl)cc1` was “inactive”.
The value for `Cc1ccc(S(=O)(=O)N2[C@@H](c3ccccc3F)C(C(=O)O)=CC[C@H]2c2ccc(Cl)c(Cl)c2)cc1` was 11.2 µM (active); that for `C[C@H](CO)N1C[C@H](C)[C@@H](CN(C)S(=O)(=O)c2cn(C)cn2)Oc2ccc(NC(=O)Cn3cnnn3)cc2C1=O` was “inactive”; that for `Cc1cc(N=Nc2ccc(C)c(N=Nc3cc(C)c(N)cc3N)c2)c(N)cc1N` was “inactive”.
The value for `Cc1ccc(/C=C/S(=O)(=O)N2CCC(C(=O)O)CC2)cc1` was “inactive”; that for `Fc1ccc(-c2nnn(Cc3nc4ccccc4s3)n2)cc1` was “inactive”.
Consider `N#Cc1cc(Sc2ccccn2)c(Sc2ccccn2)cc1C#N`, for which the Potency result is “inactive”.
As for `COc1ccc(NC(=O)c2cc(-c3ccco3)nc3ccccc23)cc1S(=O)(=O)N1CCOCC1`, the figure is 4.47 µM (active).
As to `COc1ccc(-c2nc(C#N)c(NCC3CCCO3)o2)cc1OC` (stereo not given), the Potency result was “inactive”.
As for `C#CCOCCOCCOCCNc1nc(N2CCN(C(=O)CCCCCCCCCCNC(=O)Cn3cc(CCCCCN)nn3)CC2)nc(N2CCN(C(=O)CCCCCCCCCCNC(=O)Cn3cc(CCCCCN)nn3)CC2)n1`, the entry is “inactive”; as for `Cc1ccc2nc(NCCCNC(=O)c3cnccn3)c(C#N)cc2c1`, “inactive”.
For the compound `CCOC(=O)C(C)Sc1nnc(Cn2c(=O)sc3ccccc32)n1-c1ccccc1` (stereo not given), the Potency entry was “inactive”.
The value for `CC(C)c1ccc(C2=C(O)c3ccccc3C(=O)C2=O)cc1` was “inactive”; that for `CC1CCCCC1NC(=O)CSCC(=O)O` (stereo not given) was “inactive”; that for `Cn1c(=O)c2c(nc(CN3CCN(C(=O)c4ccco4)CC3)n2CCCc2ccccc2)n(C)c1=O` was “inactive”.
As for `CCOC(=O)N1CCN(C(=O)CN(c2ccc(Oc3ccccc3)cc2)S(C)(=O)=O)CC1`, the entry is “inactive”; as for `Cc1cccc(N=C2NC(=O)/C(=C/C=C/c3ccco3)S2)c1`, 10 µM (active); as for `Cc1noc(C)c1NC(=O)Nc1ccc2c(c1)C(=O)N([C@H](C)CO)C[C@H](C)[C@@H](CN(C)S(=O)(=O)c1ccccc1)O2`, “inactive”.
For the compound `Cc1n[nH]c(C)c1S(=O)(=O)N1CCCC(C(=O)NC2CCCc3ccccc32)C1` (stereo not given), the Potency result is “inactive”.
Regarding `Cn1c(C(=O)N2CCN(Cc3ccc4c(c3)OCO4)CC2)cc2sccc21`, the Potency entry is “inactive”.
As for `Cc1ccc(S(=O)(=O)Nc2ccccc2-c2ccccc2NS(=O)(=O)c2ccc(C)cc2)cc1`, the figure is 8.91 µM (active).
The value for `COc1ccc(OC)c(Nc2ccc(Nc3cc(OC)ccc3OC)nn2)c1` was “inactive”; that for `O=[N+]([O-])/C(C(Cl)=C(Cl)Cl)=C(\Sc1ccccc1)N1CCCCC1` was “inactive”; that for `Cc1ccc(NC(=O)CCC(=O)OC(C)C(=O)c2ccccc2)cc1` (stereo not given) was “inactive”.
As for `CC1CCCCN1CCNC(=O)CC1Oc2ccccc2NC1=O` (stereo not given), the entry is “inactive”.

(Values after PubChem BioAssay AID493170 (National Center for Advancing Translational Sciences (NCATS), 2011).)
